The record followed here is the supplement of paper PMC10811239.

For this assay, the system named is LEGO organoid PTN (PTEN-/-; TP53-/-; NF1-/-). Description: bioluminescence (viable cell) signal fold change after vs before treatment, normalised to DMSO (ratio); higher = more tumour cell growth / less inhibition. To be noted: 10 µM; treatment time 6 days. How it is done: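 Luc2-labelled iPSC-derived glioblastoma-like organoids (LEGOs, genotypes PT = PTEN-/-;TP53-/-, PTCC = plus CDKN2A/B-/-, PTN = plus NF1-/-) were treated with 10 uM drug for 6 days (applied every other day) at 37 C. Bioluminescence imaging was done before treatment and 2 days after the last dose. BLI signals were normalised to the DMSO control on the same day and then to the pre-treatment signal (N=3).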
Take `C=CC(=O)N1CCC[C@@H](n2nc(-c3ccc(Oc4ccccc4)cc3)c3c(N)ncnc32)C1` [Ibrutinib]: the bioluminescence was found to be 1.26.
`NC(CO)(CO)CO.O=C(c1ccccc1)c1ccc2n1CCC2C(=O)O` (stereo not given) [Ketorolac tromethamine salt]: the bioluminescence was determined as 2.19.
For `CC(=O)N[C@@H](CS)C(=O)O` [Acetylcysteine], the bioluminescence stood at 3.17.
Take `COc1cc2c(Nc3ccc(Br)cc3F)ncnc2cc1OCC1CCN(C)CC1` [Vandetanib]: the bioluminescence amounted to 0.168.
Regarding `CO[C@H]1/C=C/O[C@@]2(C)Oc3c(C)c(O)c4c(O)c(c(/C=N/N5CCN(C6CCCC6)CC5)c(O)c4c3C2=O)NC(=O)/C(C)=C\C=C\[C@H](C)[C@H](O)[C@@H](C)[C@@H](O)[C@@H](C)[C@H](OC(C)=O)[C@@H]1C` [Rifapentine], the bioluminescence was found to be 1.39.
